Results published in PubChem BioAssay (NCI).
Compounds without any hit were thinned out: in the full panel of roughly 83,000, 20% have a hit.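 How to read the values: 0–100, growth inhibition (40 = 60% inhibited); 0, no net growth; -100 to 0, cell death (-40 = 40% of starting cells died; -100 = all dead).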 Values without a mark were called inactive. The source made the active and inactive calls. How the source made its calls: active means growth percent below 10; inactive means the rest.

What was measured:
Test in all cases: NCI-60 one-dose screen, 48 h (100 = growth as untreated, 0 = no growth, -100 = all killed)
Conditions in all cases: 10 µM unless noted
HCT-15 colon = tested on: HCT-15 colon
HT29 colon = tested on: HT29 colon
SNB-75 CNS = tested on: SNB-75 CNS
SNB-19 CNS = tested on: SNB-19 CNS
U251 CNS = tested on: U251 CNS
PC-3 prostate = tested on: PC-3 prostate
SK-MEL-5 melanoma = tested on: SK-MEL-5 melanoma
UACC-62 melanoma = tested on: UACC-62 melanoma
LOX IMVI melanoma = tested on: LOX IMVI melanoma
SK-MEL-2 melanoma = tested on: SK-MEL-2 melanoma
EKVX NSCLC = tested on: EKVX NSCLC
SN12C renal = tested on: SN12C renal
UO-31 renal = tested on: UO-31 renal
TK-10 renal = tested on: TK-10 renal
ACHN renal = tested on: ACHN renal
CAKI-1 renal = tested on: CAKI-1 renal
A498 renal = tested on: A498 renal
CCRF-CEM leukemia = tested on: CCRF-CEM leukemia
MOLT-4 leukemia = tested on: MOLT-4 leukemia
SK-MEL-28 melanoma = tested on: SK-MEL-28 melanoma

SMILES | growth (HCT-15 colon) | growth (HT29 colon) | growth (SNB-75 CNS) | growth (SNB-19 CNS) | growth (U251 CNS) | growth (PC-3 prostate) | growth (SK-MEL-5 melanoma) | growth (UACC-62 melanoma) | growth (LOX IMVI melanoma) | growth (SK-MEL-2 melanoma) | growth (EKVX NSCLC) | growth (SN12C renal) | growth (UO-31 renal) | growth (TK-10 renal) | growth (ACHN renal) | growth (CAKI-1 renal) | growth (A498 renal) | growth (CCRF-CEM leukemia) | growth (MOLT-4 leukemia) | growth (SK-MEL-28 melanoma)
CCOP(=O)(OCC)OC[C@]12CCC(C)(C)C=C1[C@H]1CC[C@@H]3[C@@]4(C)CC[C@H](OP(=O)(OCC)OCC)C(C)(C)[C@@H]4CC[C@@]3(C)[C@]1(C)CC2 | -73.3% (active) | -42.4% (active) | -11.5% (active) | -12.4% (active) | -84.9% (active) | 0.0741% (active) | -93.4% (active) | -29.4% (active) | -90.1% (active) | -60.9% (active) | -10.3% (active) | -70.6% (active) | -61% (active) | -18% (active) | -8.2% (active) | -63% (active) | -8.86% (active) | -23.2% (active) | -20.4% (active) | 
C=CCn1c(SCC(=O)Nc2ccc(C(=O)/C=C/c3ccc(Cl)cc3)cc2)nnc1-c1c[nH]c2ccccc12 | 62.9% | 88.7% | 93.5% | 76.1% | 76.3% | 58.4% | 42.9% | 57.4% | 1.53% (active) |  | 56.1% | 71.5% | 47.8% | 103% | 77.6% |  | 91.4% | 75.3% | 66.4% | 90.2%
N#C/C(=C\c1ccc(-c2ccc(Cl)cc2Cl)o1)c1ccc(F)cc1 | 94.5% | 96.4% | 77.6% | 96.7% | 98.5% | 87.8% | 95.7% | 71.2% | 87.6% |  | 87.4% | 98.6% | 81.5% | 138% | 89.9% | 68.8% |  | 93.7% | 93.8% | 102%
COc1ccc(-n2c(SCc3n[nH]c(=S)o3)nc3ccc(Cl)cc3c2=O)cc1 | 93.6% | 105% | 95.5% | 92.9% | 104% | 101% | 93.5% | 92% | 101% |  | 98.7% | 92% | 93.7% | 105% | 97% | 85.5% |  | 98.7% | 111% | 95.1%
Cc1cc2ncc(-c3cc4ccccc4c(N4CCN(C)CC4)n3)nc2cc1C | -69.7% (active) | -60.4% (active) | 56.1% | 73% | -30.9% (active) | 57.5% | 16.2% | -46.6% (active) | -83.8% (active) |  | 73.8% | 31.5% | 4.16% (active) | 67.2% | -42.1% (active) | 30.2% |  | 1.37% (active) | -8.83% (active) | -69.9% (active)
COc1ccc(-n2c(SCc3nnc(NC(=O)c4ccc(Br)cc4)s3)nc3cc(OC)c(OC)cc3c2=O)cc1 | 85.1% | 104% | 93.4% | 89.6% | 86.3% | 87.9% | 91.8% | 91.4% | 90.5% |  | 91.1% | 91% | 84.2% | 118% | 97.5% | 83.8% |  | 90.9% | 105% | 88.7%
COc1cccc2c1CN(C(=O)c1ccc(O)c(C(=O)N3Cc4ccc(OCCC[P+](c5ccccc5)(c5ccccc5)c5ccccc5)cc4C3)c1)C2 | 102% | 100% | 80.9% | 28.3% | 53.6% | 71.7% | 35.7% | 44.4% | 42.7% | 61.5% | 52.4% | 90.4% | 77.3% | 116% | 96.6% | 82.3% | 107% | 71.1% | 93.6% | 
Cc1ccc(-n2cc(/C=N/NC(=O)c3nc(N)n[nH]3)c(-c3ccc(S(C)(=O)=O)cc3)n2)cc1 | 86.4% | 105% | 92.2% | 97.4% | 101% | 96.8% | 103% | 88.5% | 90.2% |  |  | 96.6% | 92.6% | 119% | 101% | 92.6% | 97.6% | 84% | 97.9% | 101%
